Here are results for 64 compounds from PubChem BioAssay AID1259343 (VanderVen Lab, College of Veterinary Medicine, Cornell …, 2017).

Screen size: about 6,200 compounds; about 2,900 (47%) were called active. The set was probably picked from earlier hits. The list shows a part of the results. A number with no mark means an inactive call. No stated cut-off is given here; in the data, active means inhibition above about 50%; inactive means the rest.

This assay is described as follows: Mycobacterium tuberculosis growth inhibition, primary screen (AID 1259343). To be noted: inhibition: at 10 µM, hits give high values; outcome: 10 uM.
By inhibition is commonly meant the drop in the measured response relative to a control, in per cent. Consider `O=C(Nc1ccc(-c2ccccc2)cc1Cl)C1CC1`, for which the inhibition is 92.4% (active).

On to `Nc1nc(CSc2nnc(C3CC3)n2C2CC2)nc(Nc2ccc(F)cc2)n1`, for which the inhibition is -0.78%.

For the compound `O=C(Nc1cccc(O)c1)c1nn2c(C(F)(F)F)cc(-c3ccccc3)nc2c1Cl`, the inhibition is -37.9%.

In the case of `Cc1ccc(-c2nnc(SCC(=O)NC3CC3)o2)cc1`, the inhibition was -24.4%.

On to `O=C(Nc1sc2c(c1C(=O)O)CCCC2)c1cccnc1`, for which the inhibition was 70.5% (active).

In the case of `O=c1[nH]c(=S)[nH]nc1-c1ccc2c(c1)OCCO2`, the inhibition is 36.5%.

`COc1cccc(C(=O)Nc2cc(-c3cccs3)nn2-c2nc(C)cc(=O)[nH]2)c1OC`: the inhibition is 100% (active).

In the case of `CCC1CCC(=NNC(=O)c2ccc(COc3ccccc3)cc2)CC1` (centres undefined), the inhibition was 97.1% (active).

On to `Cc1ccc(-c2nsc(SCC(=O)Nc3cccc([N+](=O)[O-])c3)n2)cc1`, for which the inhibition was 71.1% (active).

With `O=C(NNc1cccc(Cl)c1)[C@@H]1CCCN1c1nccc(Nc2ccccc2)n1`, the inhibition is 91.9% (active).

`CCN1CCN(c2c(CN(C(=O)Nc3ccc(SC)cc3)C(C)C)c(C)nn2-c2cccc(F)c2)CC1`: the inhibition was 74.4% (active).

As to `Cc1ccc(CN(C)C(=O)c2cc(C(C)C)[nH]n2)o1`, the inhibition was 69.9% (active).

In the case of `CCc1nc2sc3c(NCC4CCCO4)ncnc3c2c2c1CCCC2` (centres undefined), the inhibition is 57.2% (active).

Take `c1cnc(NCc2cccnc2N2CCc3ccccc3C2)nc1`: the inhibition was 36.6%.

On to `O=C(C1=C(O)C(=O)N(c2ncccn2)C1c1ccc(Cl)c(Cl)c1)c1ccco1` (centres undefined), for which the inhibition was -2.77%.

Take `CC(Nc1nc(-c2cccs2)nc2ccccc12)C1CCCO1` (centres undefined): the inhibition is -41.2%.

With `O=S(=O)(Nc1ccc(Br)cc1)c1ccc(Cl)s1`, the inhibition was 95.3% (active).

Consider `Cc1cc(I)ccc1N`, for which the inhibition was 83.3% (active).

With `Cn1c(SCC(N)=O)nc2scc(-c3ccc(F)cc3)c2c1=O`, the inhibition was 66.5% (active).

As to `CC(NC(=O)c1cc(Cl)ccc1F)c1ccc(Cl)s1` (centres undefined), the inhibition was 41.4%.

Regarding `CC(=O)CCc1ccc(OCCCOc2ccc(Cl)c3cccnc23)cc1`, the inhibition is 69.7% (active).

As for `CC1CCc2c(nc3sc4c(c3c2N)CCCC4)C1` (centres undefined), the inhibition was 32.6%.

For the compound `CCN1CCc2c(sc(NC(=O)c3ccco3)c2-c2nc3ccccc3s2)C1`, the inhibition was 87.1% (active).

With `Cc1cc2ncn(CCCOc3ccccc3)c2cc1C`, the inhibition was 36.7%.

Take `CC(=NNC(N)=S)c1ccc(C)cc1`: the inhibition was 76.6% (active).

Consider `FC(F)(F)c1ccc(N2CCN(C(=S)NC3CC3)CC2)nc1`, for which the inhibition is -12.1%.

`CCCc1cc(=O)[nH]c(-n2nc(C)cc2NC(=O)c2cc(OCC)c(OCC)c(OCC)c2)n1`: the inhibition was 100% (active).

`Cc1c(C(=O)NCc2ccccc2C(F)(F)F)sc(=O)n1Cc1cccc(C(F)(F)F)c1`: the inhibition was 18.8%.

`COCC(C)C1CCN(C(=O)CC23CC4CC(CC(C4)C2)C3)CC1` (centres undefined): the inhibition was -13.6%.

With `c1ccc2c(OCCCCCn3ccnc3)cccc2c1`, the inhibition was 100% (active).

For `CN(Cc1ccc(Cl)cc1)c1ccc2c(C3CC3)noc2n1`, the inhibition was 41.3%.

Regarding `S=C(Nc1ccccc1)Nc1nncs1`, the inhibition was 15.5%.

For the compound `COC(=O)c1cc(C=O)c2ccc3ccccc3n12`, the inhibition was 27.1%.

Take `O=C(Cc1ccc(Cl)cc1)NCCSc1ncc(-c2ccccc2)[nH]1`: the inhibition was 60.9% (active).

For `CC(Sc1n[nH]c(-c2ccc(Cl)cc2)n1)C(=O)NCc1ccco1` (centres undefined), the inhibition is 42%.

For the compound `O=C(c1cnn2ccccc12)N1CCCC(CCc2cccc(C(F)(F)F)c2)C1` (centres undefined), the inhibition was 93.1% (active).

Turning to `Nc1scc(-c2ccc(Oc3ccccc3)cc2)[n+]1CCCS(=O)(=O)[O-]`, the inhibition was 68.1% (active).

Turning to `O=C(Cc1ccccc1O)N1CCc2cc(Br)ccc21`, the inhibition is 23.1%.

As to `NCC(=O)Nc1ccc(-n2nc(C(F)(F)F)cc2-c2ccc3c(ccc4ccccc43)c2)cc1`, the inhibition was 73.5% (active).

Take `CC1Sc2ccc(C(=O)N(C)Cc3cccc(Cl)c3)cc2NC1=O` (centres undefined): the inhibition is 30.6%.

For `Cc1cc(NC(=O)c2cccn(Cc3ccc(Cl)cc3)c2=O)c2ccccc2n1`, the inhibition is 20.7%.

Regarding `CCCc1ccc(C(O)c2ncc(-c3ccccc3C)[nH]2)cc1` (centres undefined), the inhibition is 78% (active).

Consider `O=c1[nH]cc(CNCc2ccccc2)c(=O)[nH]1`, for which the inhibition is 101% (active).

Consider `OCCNc1nc(-c2ccccc2)c2cc(Br)ccc2n1`, for which the inhibition was 3.07%.

`CNC(=O)NC(=O)COc1ccc(-c2ccccc2)cc1Cl`: the inhibition was 40.5%.

Consider `Cc1ccc(C2CC2C(=O)Nc2nc(C)c(SCC#N)s2)s1` (centres undefined), for which the inhibition is 39.7%.

On to `CC1CC(N2CCN(c3nccs3)CC2)C(=O)O1` (centres undefined), for which the inhibition is 2.21%.

Turning to `Cc1nnc(N2C(=N)S/C(=C\c3c(-c4ccccc4)n(C)c4ccccc34)C2=O)s1`, the inhibition was 23.3%.

For the compound `CC(NC(=O)c1cccs1)C12CC3CC(CC(C3)C1)C2` (centres undefined), the inhibition was 67.3% (active).

Regarding `NC(=S)NN=Cc1c[nH]c2ccccc12`, the inhibition entry was “inactive”.

For the compound `O=C(Nc1cccc(N2CCOC2=O)c1)C1CC(c2ccccc2)=NO1` (centres undefined), the inhibition is 83.1% (active).

For the compound `O=S(=O)(NCc1ccc(F)cc1)c1ccc2c(c1)CCCC2`, the inhibition was 89.6% (active).

Regarding `CC(C)Cc1noc(Cn2cc(I)cn2)n1`, the inhibition is 91.5% (active).

Take `CCc1ccc(NC(=O)c2ccc(CN3CCCC3=O)cc2)cc1`: the inhibition was 73.2% (active).

With `COC(=O)CCc1c(C)nn(-c2nc(C)cc(=O)[nH]2)c1C`, the inhibition is 43.3%.

Consider `CC(=O)CSc1ncnc2sc3c(c12)CCC(C)C3` (centres undefined), for which the inhibition was 2.69%.

With `CCC(NC(=O)Nc1ccc(-c2csnn2)cc1)c1nccs1` (centres undefined), the inhibition is -4.07%.

As for `CCOC(=O)C1=C(C)N(c2ccc3c(c2)OCCO3)C(=S)NC1c1cccc(F)c1` (centres undefined), the inhibition was 1.48%.

Consider `O=c1nc(SCc2ccc(C(F)(F)F)cc2)nc2ccccn12`, for which the inhibition is -29.6%.

In the case of `Cc1cc(C)cc(Oc2cc(-n3nc(C)cc3C)ncn2)c1`, the inhibition was 65.7% (active).

As to `CC(NC(=O)C1=NNC(=O)CC1)C12CC3CC(CC(C3)C1)C2` (centres undefined), the inhibition is 68% (active).

Take `N[C@@H](C(=O)O)[C@@H](O)[C@H](O)[C@H](O)CO`: the inhibition is -6.84%.

On to `O=C(NCCCCCC(=O)N1CCC(c2ccccc2)CC1)OCc1ccccc1`, for which the inhibition was 70.8% (active).

Take `O=c1c(Sc2ccc(Cl)cc2)c(O)c2c(n1-c1ccccc1)CCCC2`: the inhibition was 40.5%.
